Sampled rows, rich in hits. Any-hit rate of the full collection: about 18%.
Six1-Eya2 inh – qHTS Assay for Inhibitors of the Six1/Eya2 Interaction; Homeobox protein SIX1 (Homo sapiens) + Protein phosphatase EYA2 (Homo sapiens), …; AlphaScreen GST-Six1/His-Eya2 binding, biochemical; hits give low values; activity change, % (no concentration beside the values); hit rate 0.56% among 360,000; in the data active = activity change below about -65%; inconclusive = mostly about -30% to -63%
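Six1/Eya2 binding was read as AlphaScreen signal after compounds were pinned into GST-Six1 plus His-tagged Eya2 (5X stock 250/500 nM) in pH 8.0 Tris/NaCl/TCEP buffer, beads added, then incubated 1 h, 37 C, dark.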
TDP1 block – qHTS Assay for Inhibitors of Tyrosyl-DNA Phosphodiesterase (TDP1). Potency, µM (series often up to 130 µM), inactives show at the highest dose activity change, negative = inhibition, most hits filed as inhibitors. Tyrosyl-DNA phosphodiesterase 1 (Homo sapiens), Q9NUW8. recombinant TDP1, AlphaScreen DNA substrate cleavage. hit rate 0.28% among 350,000. AID 485290, 2010; note: potency is the fitted concentration of half-maximal effect; nearly all actives have a fitted effect of over 40% in size
Target sequence (Q9NUW8 whole entry, looked up): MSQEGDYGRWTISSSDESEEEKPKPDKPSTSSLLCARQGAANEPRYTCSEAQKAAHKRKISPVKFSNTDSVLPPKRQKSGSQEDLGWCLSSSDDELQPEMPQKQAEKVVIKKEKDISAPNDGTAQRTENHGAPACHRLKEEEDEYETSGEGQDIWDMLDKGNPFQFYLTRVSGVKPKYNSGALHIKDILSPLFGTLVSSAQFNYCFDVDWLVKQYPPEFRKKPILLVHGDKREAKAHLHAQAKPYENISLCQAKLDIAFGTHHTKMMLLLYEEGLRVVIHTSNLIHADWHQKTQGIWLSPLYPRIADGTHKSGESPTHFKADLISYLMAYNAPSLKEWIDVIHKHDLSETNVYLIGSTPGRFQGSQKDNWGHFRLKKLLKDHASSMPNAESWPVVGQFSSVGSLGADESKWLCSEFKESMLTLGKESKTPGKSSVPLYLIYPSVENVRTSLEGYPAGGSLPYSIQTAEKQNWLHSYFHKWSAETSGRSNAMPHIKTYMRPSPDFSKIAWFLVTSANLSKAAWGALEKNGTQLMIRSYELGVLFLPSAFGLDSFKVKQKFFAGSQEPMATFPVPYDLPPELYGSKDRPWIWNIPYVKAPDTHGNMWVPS
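Compounds were preincubated with Tdp1 (1 nM final) for 15 min at room temperature before substrate (15 nM final) started a 5 min reaction; beads (10 ug/ml final) were then added for 10 min before AlphaScreen detection.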
CtBP-E1A inh – qHTS Assay for Inhibitors of the CtBP/E1A Interaction | CtBP / adenovirus E1A interaction (AlphaScreen) | AlphaScreen GST-E1A/His-CtBP binding, 1536-well; hits give low values | activity change, % (concentration not given with the values) | hit rate 0.49% among 340,000 | AID 651724, 2012; in the data active = activity change below about -65%; inconclusive = mostly about -30% to -63%
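AlphaScreen with 125 nM GST-E1A and 125 nM His-CtBP (5X stocks) in Tris pH 8.0, 300 mM NaCl, BSA, Tween 20, TCEP. Compounds preincubated 2 h at 37 deg C, then glutathione donor/nickel acceptor beads added for 1 h at 37 deg C in dark.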
TDP1 cell CPT – qHTS for Inhibitors of human tyrosyl-DNA phosphodiesterase 1 (TDP1): qHTS in cells in presence of CPT. chicken DT40 Tdp1-/-;hTDP1 cells + 20 nM CPT, ATP luminescence, 48 h. Potency, µM (doses to about 46.2 µM), for inactives: top-dose activity change, negative = growth inhibition, usual class: inhibitors. hit rate 12% among 420,000. AID 686979, 2013; note: potency is the fitted concentration of half-maximal effect; nearly all actives have a fitted effect of over 55% in size
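Chicken DT40 Tdp1-/- cells stably complemented with human TDP1 were seeded at 400 cells/well in medium containing 20 nM camptothecin, exposed to pin-transferred compounds, and grown at 37 °C for at least 48 hr. Viability was read as ATP luminescence.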
DT40 TDP1 no CPT – qHTS for Inhibitors of human tyrosyl-DNA phosphodiesterase 1 (TDP1): qHTS in cells in absence of CPT; DT40 Tdp1-/- hTDP1 cells, no CPT, ATP luminescence, 48 h; Potency, µM (titrated, usually from 46.2 µM), for the others: top-dose activity change, negative = growth inhibition, actives largely listed as inhibitors; hit rate 15% among 420,000; AID 686978, 2013; note: potency is the fitted concentration of half-maximal effect; nearly all actives have a fitted effect of over 55% in size
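Growth kinetics read by CellTiter-Glo luminescence after ≥48 hr at 37 °C. Cells: DT40 Tdp1-/- stably carrying human TDP1, 400 per well, compound exposure in the absence of CPT (DMSO vehicle).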
IL-1B inflam inh – qHTS for Inhibitors of Inflammasome Signaling: IL-1-beta AlphaLISA Primary Screen | hit rate 4.7% among 360,000 | THP-1 LPS/ATP IL-1B secretion, AlphaLISA, 16 h; hits give low values | AID 743279, 2014 | activity change, % at 57.5 µM; in the data active = activity change below about -50%; inconclusive = mostly about -30% to -49%
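THP-1 cells pretreated 1 hr with compounds (up to 57.5 uM final), then stimulated with LPS (250 ng/mL final) plus ATP (1.25 mM final); secreted IL-1B measured by AlphaLISA after 16 hr, decreased signal indicating inhibition.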
* hit, by the source's call; ? = inconclusive; nt = no result given; [ ] = remark or other dose. Unless noted, calls come from the whole dose curve; as a rule, active = well fitted curve in the direction sought with a large enough effect; inconclusive = small, poorly fitted or top-dose-only effect, or another doubt; inactive = no such curve, though single readings can be large; an effect the other way counts as inactive or inconclusive. % is set by controls: 0 for no effect and ±100 for the full control effect.

SMILES	Six1-Eya2 inh	TDP1 block	CtBP-E1A inh	TDP1 cell CPT	DT40 TDP1 no CPT	IL-1B inflam inh
COc1ccc(NC(=O)CN2C(=O)c3cccc4cccc2c34)c(OC)c1	10	0%	11	?	?	-17
Cc1ncoc1C(=O)N1CCCC(CCC(=O)NCc2ccc(F)c(F)c2)C1 (stereo unspecified)	-4	4%	6	-1%	-15%	23
COc1ccc(-c2nc3ccc(C(=O)NCC(OC)OC)cc3nc2-c2ccc(OC)c(OC)c2)cc1OC	4	nt	11	?	?	-7
CCc1cccc(C)c1Nc1c(-c2ccc(SC)cc2)nc2sccn12	nt	11%	nt	?	23µM*	nt
Cc1ccccc1NC(=O)CCc1c(C)nn(-c2ccc(N3CCOCC3)nn2)c1C	26	8%	14	5%	-1%	9
O=c1[nH]c(Cc2ccccc2)nc2c1oc1ccccc12	1	2%	7	6.5µM*	?	0
CCOc1ccc(-c2ccc(NS(=O)(=O)c3cc(C)ccc3OC)cc2)nn1	nt	5%	nt	13µM*	23µM*	nt
O=C(CN1CC(=O)Oc2ccccc21)OCC(=O)c1cccc(Br)c1	-82*	-1%	?	-26%	-26%	46
Cc1n[nH]c(C)c1CCc1nc2c3ccccc3nc(SCC(=O)Nc3ccc(F)cc3)n2n1	nt	0%	nt	18µM*	29µM*	nt
Cc1nc(C)c(C)nc1C	nt	3%	nt	nt	nt	nt
CC1CCCN(C(=O)CN(c2ccccc2)S(=O)(=O)c2ccc(F)cc2)C1 (stereo unspecified)	5	2%	6	6%	-21%	-3
O=C1NC(=Nc2ccccc2Cl)S/C1=C\c1cccc([N+](=O)[O-])c1	-10	nt	2	?	?	-7
Cc1cccc(C2(c3cccc(C)c3)OC(=O)c3ccccc32)c1	3	-3%	9	?	?	-16
CN(C)S(=O)(=O)c1cccc(NC(=O)CNC2CCCCC2)c1	-3	-6%	nt	4%	3%	-19
CCOC(=O)Cc1ccc(Nc2nc(NCc3ccccc3)nc3ccsc23)cc1	2	nt	-15	23µM*	15µM*	-3
O=C(CSc1ccccc1Cl)c1ccco1	6	-6%	-1	21µM*	8.2µM*	-13
CC(=O)N1CCN(c2ccc(NC(=O)c3cccc(Cl)c3Cl)cc2)CC1	?	nt	-17	-20%	-21%	-2
C[C@H](CO)N1C[C@H](C)[C@@H](CN(C)CC2CCOCC2)Oc2cc(C#Cc3ccccc3F)ccc2S1(=O)=O	-11	nt	-3	18µM*	9.2µM*	-19
O=C(CN1CCN(c2ccccn2)CC1)Nc1ccc(Cl)c(C(F)(F)F)c1	2	0%	9	18µM*	18µM*	-9
Cc1cccc2cc(C#N)c(N3CCOCC3)nc12	24	nt	nt	1%	-25%	-8
COc1ccc(C(=O)c2ccc(Br)cc2)cc1	10	3%	12	-4%	-17%	-18
Cc1cccc(N(CC(=O)NC(C)C)C(=O)CCC(=O)Nc2ccccn2)c1	5	2%	7	-5%	-1%	-8
COc1ccc(CN2C(=O)C(CC(=O)NCCCCc3ccccc3)CC(C(=O)N(C)C)=C2C)cc1 (stereo unspecified)	-1	nt	4	?	18µM*	-2
Cc1ccc([C@H]2C[C@H](O)[C@@H](n3cc(COC(=O)c4ccccc4)nn3)CN2Cc2cccs2)cc1	-7	nt	-4	21µM*	23µM*	?
COc1cc2c(c(OC)c1)C(c1cccc(F)c1F)CC(=O)N2 (stereo unspecified)	nt	5%	nt	-17%	-4%	nt
SMILES	Six1-Eya2 inh	TDP1 block	CtBP-E1A inh	TDP1 cell CPT	DT40 TDP1 no CPT	IL-1B inflam inh
COc1cc(OC)c(NC(=O)c2c(C)oc3ncnc(N4CCCCC4)c23)cc1Cl	nt	0%	nt	-30%	-20%	nt
CN1CCN(CC(=O)Nc2cc(N(C)C)nc3ccccc23)CC1	7	-4%	-1	1%	-26%	-62*
CCc1ccc(OCCNC(=O)c2cc(SC)ccc2Cl)cc1	24	-2%	29	?	?	-10
O=C(CN1C(=O)S/C(=C/c2ccc(N3CCOCC3)cc2)C1=O)N1CCOCC1	3	-5%	-4	-19%	-12%	6
O=C(c1ccc(F)cc1)N(Cc1ccccc1)C1CCS(=O)(=O)C1 (stereo unspecified)	14	4%	-10	-17%	-21%	23
O=C(CCCCn1c(=O)c2ccccc2n(Cc2cccc(F)c2)c1=O)NCc1ccc2c(c1)OCO2	nt	3%	nt	?	23µM*	nt
O=C1CCCCC1C(Nc1ccc(Cl)cc1)c1ccccc1 (stereo unspecified)	-10	3%	-1	-8%	-26%	-15
CCCCn1nc(NS(=O)(=O)c2cccc3nonc23)c2cc3cccc(C)c3nc21	-10	12%	nt	-13%	?	5
C=CCn1c(SCC(=O)Nc2c(C)n(C)n(-c3ccccc3)c2=O)nc2sc(C)c(C)c2c1=O	0	5%	2	-29%	?	-25
Cc1ccc(/C=N/NC(=O)c2ccc(-c3ccccc3)cc2)o1	-10	nt	0	-3%	?	-8
CCN(CC)CCOC(=O)c1ccc(NC(=O)c2cn(-c3ccccc3)nc2-c2cccs2)cc1	-5	6%	-14	?	21µM*	-53*
Cc1ccc(C(=O)N2CCC3CC2c2cc(-c4ccc5c(c4)OCO5)ccc23)cc1 (stereo unspecified)	-14	nt	-18	16µM*	13µM*	3
CCC(C)(C)n1nnnc1C(c1cc2cc(OC)c(OC)cc2[nH]c1=O)N1CCc2ccccc21 (stereo unspecified)	0	2%	3	20µM*	?	0
O=C(N/N=C/c1ccnc2ccccc12)c1ccccc1O	?	nt	-6	3.3µM*	12µM*	-20
COc1ccc(S(=O)(=O)N2CCN(Cc3ccccc3[N+](=O)[O-])CC2)cc1	?	nt	-10	-24%	?	-18
O=C(NCCCc1nc2ccccc2n1CCCOc1ccccc1)C1CCCCC1	nt	2%	nt	11µM*	10µM*	nt
CCOc1ccc(CCNC(=O)Cn2nnc(-c3ccccc3)n2)cc1OCC	nt	6%	nt	nt	nt	nt
O=C(CCC(=O)N(CC(=O)NC1CCCC1)c1ccc(F)cc1)Nc1nccs1	10	nt	5	1%	1%	0

Compound activity deposited in PubChem BioAssay by National Center for Advancing Translational Sciences (NCATS).
